TDP-43 rescue – TDP-43 toxicity inhibition in yeast; Potency, µM (titrated, usually from 46.1 µM), usual class: activators; yeast TDP-43 toxicity rescue, BacTiter-Glo growth, 24 h; 0.45% of 45,000 active; active means well fitted activation curve with a large enough effect; further: 0% is about no effect; nearly all actives have a fitted effect of over 55% in size
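TDP-43-expressing yeast, pregrown in raffinose, seeded at OD600 0.02 in galactose medium with compound for 24 hr at 30 deg C. Growth read by BacTiter-Glo luminescence, so rescue of toxicity appears as activation.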
* = called active by the depositor; i = inactive. The sample as a whole holds a higher share of hits than the screen did. Potency means the concentration at half of the fitted maximal effect.

SMILES | TDP-43 rescue
COc1ccccc1CNC(=O)C1(C)CCCCN1C (configuration not stated) | i
CC(=O)c1c(C)[nH]c(C(=O)Nc2nc(-c3ccccc3)c(C)s2)c1C | i
CN(C(=O)CSc1nc2ccc(NC(=O)COc3ccc(F)cc3)cc2s1)c1ccccc1 | i
O=C(NCC1CC1)c1cccc2c(-c3ccc(F)c(F)c3)coc12 | 22µM*
O=C(Nc1ccc(C(=O)O)cc1)/C(=C\c1ccccc1)NC(=O)c1ccccc1 | i
O=C(O)c1ccccc1C(=O)Nc1ccc(S(=O)(=O)N2CCCC2)cc1 | i
Cc1cc(NC(=O)c2cccc([N+](=O)[O-])c2)n(-c2ccccc2)n1 | i
O=C(N/N=C/c1ccc(OC(F)F)cc1)C1=COCCO1 | i
COc1ccc(CNC(=O)CSc2cc(=O)n(C)c3ccccc23)cc1 | i
COc1ccccc1OCC(=O)NCCSCc1ccccc1Cl | i
Cc1cccc(C)c1OCc1nc2c3cnn(-c4ccccc4Br)c3ncn2n1 | i
COc1cc(-c2cc3nc(NCc4cccc(Cl)c4)ccn3n2)cc(OC)c1OC | 14µM*
O=C(CCCn1c(=O)c2sccc2n(Cc2cccc(Cl)c2)c1=O)NCc1ccc2c(c1)OCO2 | i
CC(OC(=O)c1cnc2ccccc2n1)c1ccccc1Cl (configuration not stated) | i
COc1cccc2c1O/C(=N\O)C(C(=O)Nc1cccc(C)c1C)C2 (configuration not stated) | i
Fc1ccc(Nc2ncnc3sccc23)cc1 | 11µM*
COc1ccc(Cl)cc1S(=O)(=O)N1CCCC(C(=O)N2CCOCC2)C1 (configuration not stated) | i
COc1ccccc1OCc1nnc(-c2ccccc2)o1 | i
COc1ccc(/C=C/C(=O)O)cc1Cl | 11µM*
O=C(Nc1nccs1)c1cc2c(s1)CCCCC2 | 7.1µM*
CCCCOc1cccc(C(=O)N(Cc2sccc2C)C2CCS(=O)(=O)C2)c1 (configuration not stated) | i
Cc1c(C(=S)Nc2ccccc2)cnn1-c1ccc([N+](=O)[O-])cc1 | i
CC1CCC(NC(=O)CSc2nncn2C)CC1 (configuration not stated) | i
O=C(O)c1ccccc1OCCOc1ccccc1 | 22µM*
CCOC(=O)NC(=S)Nc1cccc(NC(=S)NC(=O)OCC)c1 | i
SMILES | TDP-43 rescue
COc1nc(Nc2ccc([N+](=O)[O-])cc2)nc(NC2CCCCC2)n1 | 16µM*
Cc1cccc(NC(=O)CSc2nnc(-c3ccco3)n2CC2CCCO2)n1 (configuration not stated) | i
COc1cc(C(=O)NNC(=O)c2ccc3c(c2)OCCO3)cc(OC)c1OC | i
COc1ccc(-c2csc(NCc3ccco3)n2)cc1C | 18µM*
COc1cc(SC)ccc1C(=O)OCC(=O)N1CC(=O)Nc2ccccc21 | i
Cc1cc(C)c(S(=O)(=O)NCc2csc(-c3ccccc3)n2)c(C)c1 | 22µM*
Nn1c(SCc2cccc(Oc3ccccc3)c2)nnc1C(F)(F)F | 13µM*
Cc1ccc(-c2csc(C(C)(O)c3cccc(F)c3)n2)cc1C (configuration not stated) | i
O=C(CNC(=O)C1COc2ccccc2O1)N/N=C\c1cccc(O)c1 (configuration not stated) | i
Cc1ccc(C)c(CSc2nnc([C@@H]3CCCN3)o2)c1 | i
O=C(NCCO)c1ccc(-c2cnc3cccnn23)cc1 | i
Cc1cc(Br)ccc1NC(=O)c1cc2c(s1)-c1ccccc1SC2 | i
Cc1cc(F)cc(-c2cc(C(=O)NCc3ccccn3)[nH]n2)c1 | i
COc1ccc(CNCCC(c2ccc(C)cc2)c2ccco2)cc1 (configuration not stated) | i
COc1ccc(Cl)cc1NC(=S)NN1CCOCC1 | i
Cc1occc1C(=O)N/N=C/C(Br)=C\c1ccccc1 | i
CCn1c(C)nc2cc(C(=O)N/N=C/c3cccc(OC)c3O)ccc21 | i
CCCS(=O)(=O)c1nc(S(=O)(=O)c2ccc(C)cc2)c(NCCCOC(C)C)s1 | i
COc1ccc(-c2nc(CNS(=O)(=O)c3cccc(F)c3)cs2)cc1 | 16µM*
O=C(Nc1ccc(N2CCCC2)cc1)c1cccc(-c2cc3ccccc3oc2=O)c1 | 22µM*
Cc1cc(C)c(Cn2c(=O)n(CCCCCC(=O)NCc3ccc4c(c3)OCO4)c(=O)c3sccc32)c(C)c1 | i
CCOC(=O)c1c(N)sc(N)c1C(=O)OCC | i
O=C(Nc1ccc2c(c1)CCC2)c1cccc(F)c1 | 16µM*
Cc1ccc(NC(=O)[C@@H]2CCCN2S(=O)(=O)c2ccccc2F)cc1 | i
Cc1nc(N2CCN(C)CC2)c2c(C)c(C(=O)Nc3ccc(F)cc3)sc2n1 | i
SMILES | TDP-43 rescue
Cc1nn2c(-c3cccc(NC(=O)c4ccc(Cl)cc4)c3)nnc2c2ccccc12 | i
CC1CCN(C(=O)CSc2nnc(-c3cccnc3)o2)CC1 | i
COc1cc(/C=C/C(=O)O)ccc1OCc1ccc([N+](=O)[O-])cc1 | i
Cc1cc(C)c(S(=O)(=O)N2CCN(C(=O)c3cc4ccccc4o3)CC2)c(C)c1 | i
CNc1cnc(-c2cccc(C(=O)N3CCOCC3)c2)cn1 | i
COc1ccc(NC(=O)c2ccc(Oc3ncccn3)cc2)cc1 | i
COc1cccc(/C=N/NC(=O)N/N=C/c2cccc(OC)c2O)c1O | i
Fc1ccccc1-n1ncc2c1ncn1nc(Cc3ccccc3)nc21 | 11µM*
CCOc1ccc(NC(=O)CNC(=O)COc2ccccc2)cc1 | i
CCOC(=O)c1c(NC(C)=O)c2c3c(sc2n1Cc1ccc(Cl)cc1)CCCC3 | i
OC(CNc1ncnc2sccc12)c1ccccc1 (configuration not stated) | i
COC(=O)c1cc(NC(=O)c2cccc([N+](=O)[O-])c2C)ccc1Cl | i
Cc1ccc2c(c1)C(O)(CC(=O)/C=C/C=C/c1ccccc1)C(=O)N2 (configuration not stated) | i
CCC(C)/C(C)=N/NC(=O)c1ccccc1OCCOc1ccccc1 (configuration not stated) | i
CC(C)Oc1ccc(/C=N/NC(N)=S)cc1 | 13µM*
O=C(Nc1cc(Cl)ccc1Cl)C1Cc2ccccc2O/C1=N\O (configuration not stated) | 11µM*
Cc1cnnn1-c1ccc([N+](=O)[O-])cc1 | i
CN(C)C(CNc1ncnc2sccc12)c1ccccc1 (configuration not stated) | i
CCOC(=O)CCn1c(=O)c2cccn2c2cccnc21 | i
CCCC(=O)Nc1cc(OC)c(NC(=S)Nc2ccc(CC)cc2)cc1OC | i
O=C(CN1CC(c2ccccc2)CC1=O)N/N=C/c1cc(Br)ccc1O (configuration not stated) | i
NC(=O)c1cccc(-c2coc3c(C(=O)NCc4ccccc4)cccc23)c1 | i
COc1ccccc1C(=O)N1CCCC(C)(C(=O)NS(=O)(=O)C2CC2)C1 (configuration not stated) | i
Cc1noc(C)c1C(=O)Nc1ccccc1C(=O)NCCc1ccccc1 | i
O=C(NC(=S)Nc1ccccc1)c1ccc(-c2ccccc2)cc1 | i
SMILES | TDP-43 rescue
O=S(=O)(c1cc(C(F)(F)F)ccc1Cl)N1CCN(c2ncnc3ccccc23)CC1 | i
Cc1onc(-c2ccccc2)c1C(=O)N1CCN(S(=O)(=O)c2ccccc2Br)CC1 | i
O=C(N/N=C/c1ccc(O)c(O)c1)NC12CC3CC(CC(C3)C1)C2 | i
COc1cc(OC)c(NC(=O)NC(C)c2c(-n3cccc3)sc(C)c2C)cc1Cl (configuration not stated) | i
Cc1cc(C)cc(Cn2c3ccc(NC(=O)NCCc4cccs4)cc3c(=O)n2C)c1 | i
O=c1[nH]cnc2scc(-c3ccc(Br)cc3)c12 | i
CN1CCN(S(=O)(=O)c2ccc(NCc3ccc4c(c3)OCO4)nc2)CC1 | i

Screening results deposited in PubChem BioAssay by National Center for Advancing Translational Sciences (NCATS).
